PubChem BioAssay AID977606 (Broad Institute, 2014)
The whole screen tested about 1,500 compounds, of which about 430 (29%) were called active. These entries were drawn from the full list. Results with a measured potency or affinity are listed apart. Unmarked numbers belong to inactive results. The rule behind the calls is not given here.

Assay: glucose-independent GLuc insulin release activation – cell-based, INS-1E, Gaussia luciferase, luminescence, cherry-pick, counter-screen for glucose-dependent insulin secretion activators, dose response (AID 977606);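 note: 0% = median of neutral control wells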
Settings: INS-1E Gaussia luciferase insulin secretion, no glucose, 100% = twice neutral-control luminescence; series mostly up to 35 µM; activation: at the top concentration

SMILES | activation [%]
CCCCOc1ccc(C2=NNC(=O)CC2)cc1 | 2.01
CCc1cc2c(COC(=O)c3cccc(NS(C)(=O)=O)c3)cc(=O)oc2cc1O | -6.11
COCCNc1nc(Oc2ccc(C(N)=O)cc2)c2sccc2n1 | -5.61
CC(C)Cc1nc2n[nH]c(N)c2c2c1COC(C)(C)C2 | 10.5
Cc1cc(C)c2oc(C(=O)Nc3ccc(S(=O)(=O)Nc4nccc(C)n4)cc3)cc(=O)c2c1 | -2.17
C=CCNC(=O)c1cc(-c2ccc3c(c2)OCO3)on1 | -13.2
O=C(N/N=C/c1ccc2c(c1)OCO2)c1ccc(Cl)cc1Cl | -15.4
COc1ccc(C2CC(=O)Nc3sc(=N)c4c(N)c(C#N)c(N)nc4c32)cc1OC (stereo not drawn) | -7.45
Cc1ccsc1/C=N/n1c(-c2ccncc2)n[nH]c1=S | 1.74
COCCNc1nc(N2CCCCC2)c2cnn(C)c2n1 | 7.01
COc1cc2c(cc1OC)C(Cc1ccc(O)cc1)NCC2 (stereo not drawn) | -1.37
COc1cc2c(cc1OC)C(Cc1ccc(O)cc1)N(C)CC2 (stereo not drawn) | -9.53
c1ccc(-c2nc(NCC3CC3)nc3ccsc23)cc1 | 7.35
CN1CCCCC(NC(=O)c2ccccc2)C1=O (stereo not drawn) | 9.94
Cc1nccn1-c1ncnc2sc3c(c12)CCCC3 | -5.65
COc1ccccc1CSc1nc2c(c(=O)n(C)c(=O)n2C)n1C | -8.58
COC(=O)c1ccc(CNC(=O)CCc2c[nH]c3ccccc23)cc1 | -10.2

SMILES | activation [%]
Cc1nnc2c(NCCC(C)C)nc3ccccc3n12 | -2.67
CCOC(=O)c1nc(NCc2cccnc2)c2ccccc2n1 | -0.868
Cn1c(=O)n(Cc2ccccc2Br)c2ccccc21 | 27.3
CC(C)CCN1CC(O)=C(c2nc(-c3ccc(Cl)cc3)cs2)C1=N | 4.45
C=CCNc1cc(C)oc(=O)c1C(=O)CCC | -6.6
COc1ccccc1CNS(=O)(=O)c1cc(-c2cc(C)no2)ccc1C(C)C | -7.45
COc1ccccc1Cn1c(=O)oc2ccccc21 | 1.4
COc1ccc(CNC(=O)C2Cc3c(-c4cccc(F)c4)ccnc3O2)cc1OC (stereo not drawn) | -55.6
COc1ccc(CN2CCOC2=O)cc1OC | -14.9
COC(=O)[C@]1(Cc2ccccc2)N[C@H](CN(C)C(=O)Nc2ccc(C)cc2)[C@@H]2C(=O)N(C)C(=O)[C@@H]21 | -4.45
CCNc1nc(NC(C)C)nc(N(C)C#N)n1 | -1.68
CC1CN(S(=O)(=O)c2cc(C(=O)NC(C)c3cccnc3)ccc2Cl)CC(C)O1 (stereo not drawn) | -5.54
COc1cc2c(cc1OC)[C@H](C)N(C(=O)NCc1ccccc1)CC2 | -7.31
CC(=O)Nc1nc(C)nc(-c2ccccc2OC(C)=O)n1 | 25.7
CCOC1=C2[C@H](c3ccc(C)cc3)N(S(=O)(=O)c3ccc(C)cc3)C[C@H]2n2c(=O)n(-c3ccccc3)c(=O)n2C1 | 0.601
Cc1ccc(C(CC(=O)O)NC(=O)c2ccc(S(=O)(=O)N3CC(C)OC(C)C3)cc2)cc1 (stereo not drawn) | -15.2
